Growth data for 13 compounds are collected here from PubChem BioAssay (NCI).

This is part of a sample that, as a whole, favours compounds with a hit. Of some 83,000 tested, about 20% had one in any assay.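 Cell lines were cultured in 96-well plates, exposed to a single compound concentration, and assessed for percent growth 48 hours later.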 Values without a mark were called inactive. Activity calls are given as the source filed them. Rule for the calls: active = growth percent below 10; inactive = the rest.

What all share (assay): NCI-60 one-dose screen, 48 h (100 = growth as untreated, 0 = no growth, -100 = all killed)
Holding throughout (conditions): 10 µM unless noted

Assay [1] deals with NCI/ADR-RES ovarian.
Assay [2] concerns T-47D breast.
The subject of assay [3] is BT-549 breast.
Assay [4] deals with MDA-MB-435 melanoma.
In assay [5] the test system is SW-620 colon.
Assay [6] relates to MCF7 breast.
Assay [7] relates to HCT-116 colon.
Assay [8] relates to HCC-2998 colon.
For assay [9], the system named is KM12 colon.

Regarding `Clc1ccc(N2COOC3(OOC2)C2CC4CC(C2)CC3C4)cc1`, the growth in assay [1] is -13.3% (active); in assay [2], 49.1%; in assay [3], 68.7%; in assay [4], 53.1%; in assay [5], 75.3%; in assay [6], 71.7%. Moreover, the growth in assay [7] was 50.4%; in [8] it was 102%; in [9], 36%.

With `CO[C@H](C(=O)O)[C@@H]1Cc2cc3cc(OC4CC(OC5CC(O)C(O)C(C)O5)C(O)C(C)O4)c(C)c(O)c3c(O)c2C(=O)[C@H]1OC1CC(OC2CC(OC3CC(C)(O)C(O)C(C)O3)C(O)C(C)O2)C(O)C(C)O1` (some centres not stated), the growth was 74% in [1]; 12.8% in assay [2]; -41.9% (active) in assay [3]; 1.21% (active) in assay [4]; 19.1% in [5]; 7.44% (active) in [6]. Also, the growth is 6.04% (active) in [7], -37.8% (active) in assay [8] and 7.07% (active) in assay [9].

For `COC(=O)[C@@H](C)C[C@H](Cc1ccccc1)NC(=O)c1csc([C@@H](C[C@H](C(C)C)N(C)C(=O)C2(NC(=O)[C@H]3CCCCN3C)CCC2)OC(C)=O)n1`, the growth in assay [1] was 46.5%; in assay [2], 50.1%; in [3], 11.6%; in assay [4], -25.3% (active); in assay [5] it was 23%; in assay [6], 21.9%. Further, the figures for the growth in [7], in [8] and in assay [9] were 3.39% (active), 12.4% and 5.71% (active), respectively.

In the case of `COC(=O)[C@@H](C)C[C@H](Cc1ccc(F)cc1)NC(=O)c1csc([C@@H](C[C@H](C(C)C)N(C)C(=O)[C@@H](NC(=O)[C@H]2CCCCN2C)C2CC2)OC(C)=O)n1`, the growth in [1] was 76.4%; in assay [2] it was 60.1%; in assay [3], -0.522% (active); in [4], -50.1% (active); in assay [5], 27.2%; in [6], 19.6%. The growth was 3.44% (active) in assay [7], 28.8% in assay [8] and 14% in [9].

Turning to `COc1cc(/C=C/[N+](=O)[O-])cc(OC)c1`, the growth in assay [1] was 11.3%; in assay [2], -1.67% (active); in assay [3], -49.7% (active); in assay [4], -46.4% (active); in [5], -10.5% (active); in assay [6], -59.1% (active). In addition, the results for the growth in assay [7], in assay [8] and in assay [9] were -68.3% (active), -79.7% (active) and -23.7% (active), respectively.

Regarding `CC[C@H](C)[C@H](NC(=O)c1ccccn1)C(=O)N(C)[C@H](C[C@@H](OC(C)=O)c1nc(C(=O)N[C@@H](Cc2ccccc2)C[C@H](C)C(=O)OC)cs1)C(C)C`, the growth is 16.1% in assay [1]; 80.7% in assay [2]; 24.2% in [3]; -25.3% (active) in assay [4]; 25.7% in [5]; 21.2% in [6]. The growth in [7] was 9.41% (active); in assay [8], 23.9%; in assay [9], 10.2%.

Turning to `N#CC1C(C#N)C2CCC1C1C2N1c1ccccc1` (configuration not stated), the growth is 111% in assay [1]; 108% in assay [2]; 98.1% in assay [3]; 107% in assay [4]; 100% in assay [5]; 101% in [6]. The figures for the growth in assay [7], in assay [8] and in assay [9] were 95.1%, 102% and 102%, respectively.

As to `CC(=O)c1ccc(C(=O)NCC2CCC3(CC2)OOC2(CCCCC2)OO3)cc1`, the growth was 17.4% in assay [1]; 53.9% in assay [2]; 91.9% in assay [3]; 88% in assay [4]; 22.1% in assay [5]; 81.7% in assay [6]. Moreover, the growth in assay [7] is 79%; in [8] it was 108%; in assay [9], 69.7%.

Consider `CC(C)(C)C(=O)OCOP(=O)(NCc1ccccc1)C1CCCN(O)C1=O` (configuration not stated), for which the growth was 13.5% in assay [1]; 23.3% in assay [2]; 28% in assay [3]; 39.4% in assay [4]; 30.1% in assay [5]; 19.3% in assay [6]. The growth in [7] was 7% (active); in assay [8] it was 24.7%; in assay [9], -7.5% (active).

`C[C@]12CCc3sc(NCCc4ccccc4)nc3C1=CC[C@@H]1[C@@H]2CC[C@]2(C)C(=O)CC[C@@H]12`: the growth is 70.2% in assay [1]; 75.2% in assay [2]; 60.4% in [3]; 58.1% in [4]; 35.3% in assay [5]; 20.4% in assay [6]. In addition, the growth was 21.2% in [7], 106% in assay [8] and 74.7% in [9].

`O=C(Nc1ccncc1F)c1cn(CC2CC2)c2ccccc12`: the growth in [1] is 101%; in assay [2], 92.3%; in assay [3] it was 94.4%; in assay [4] it was 106%; in [5], 105%; in [6] it was 94.9%. In addition, the values for the growth in [7], in assay [8] and in assay [9] were 99.5%, 106% and 104%, respectively.

On to `COC(C(=O)[C@@H](O)[C@@H](C)O)[C@@H]1Cc2cc3cc(O[C@H]4C[C@@H](O[C@H]5C[C@@H](O)[C@H](O)C(C)O5)[C@H](O)C(C)O4)c(C)c(O)c3c(O)c2C(=O)[C@H]1O[C@H]1C[C@@H](O[C@H]2C[C@@H](O[C@H]3C[C@@H](O)[C@@H](O)C(C)O3)[C@@H](O)C(C)O2)[C@H](O)C(C)O1` (some centres not stated), for which the growth in assay [1] is 85.5%; in assay [2], -1.75% (active); in [3] it was -27.2% (active); in [4], -37.2% (active); in assay [5], 22.2%; in assay [6], 0.0061% (active). The growth in assay [7] was 2.29% (active); in assay [8], -5.17% (active); in assay [9], 4.05% (active).

On to `C/C(=C\c1ccn(-c2ccccc2N)n1)[C@@H]1C[C@@H]2O[C@]2(C)CCC[C@H](C)[C@H](O)[C@@H](C)C(=O)C(C)(C)[C@@H](O)CC(=O)O1`, for which the growth in assay [1] was -4.02% (active); in assay [2] it was 36.4%; in assay [3] it was 15%; in [4], -46.6% (active); in assay [5] it was 38.3%; in assay [6], 18.6%. The values for the growth in [7], in assay [8] and in [9] were 12.1%, 3.48% (active) and 14.6%, respectively.
